Data from the supplement of paper PMC13380429.

What was measured:
[1] = test system: Vero E6 infected with SARS-CoV-2; assay: morphology score (similarity to uninfected cells); higher = more like uninfected cells; conditions: 24 h
[2] = test system: Vero E6 infected with SARS-CoV-2; assay: SARS-CoV-2 infection rate relative to infected DMSO; higher = more infection, active = 60 or less; conditions: 24 h

| Compound | morphology score [1] | SARS-CoV-2 infection rate [2] |
| --- | --- | --- |
| CSc1ccccc1OCC(O)CNC(C)C (stereo not given) [tiprenolol] (10 µM) | -0.224 | 110% (inactive) |
| N[C@H]1CCN(O)C1=O (10 µM) | 0.0281 | 99.2% (inactive) |
| Cn1cc([S+](C)[O-])c(=O)c2ccc(F)cc21 (stereo not given) [flosequinan] (10 µM) | 0.195 | 96.5% (inactive) |
| [N-]=[N+]=CC(=O)CC[C@H](N)C(=O)O [6-diazo-5-oxo-L-norleucine] (10 µM) | 0.196 | 93.5% (inactive) |
| COc1ccccc1N1CCN(CC(O)COc2cc(OC)c(OC)c(OC)c2)CC1 (stereo not given) [enciprazine] (10 µM) | 0.0687 | 110% (inactive) |
| N[C@H](CO)C(=O)O [D-serine] (10 µM) | 0.0301 | 104% (inactive) |
| CN(C)/N=N/c1[nH]cnc1C(N)=O [dacarbazine] (10 µM) | 0.135 | 87% (inactive) |
| OC[C@H]1O[C@@H](O[C@@H]2[C@H](O)[C@@H](O)[C@H](O[C@H]3[C@H](O)[C@@H](O)C(O)O[C@@H]3CO)O[C@@H]2CO)[C@H](O)[C@@H](O)[C@H]1O (stereo not given in full) [4-galactosyllactose] (10 µM) | -0.0673 | 114% (inactive) |
| CC(C)(c1ccc(O)cc1)c1ccc(O)cc1 [bisphenol-A] (10 µM) | 0.0642 | 106% (inactive) |
| CCC(=O)OCN1C(=O)C=CC1=O (10 µM) | 0.14 | 97% (inactive) |
| NC(=O)C(c1ccccc1)(c1ccc(F)cc1)c1ccc(F)cc1 [senicapoc] (10 µM) | -0.127 | 114% (inactive) |
| CC(=O)SC[C@@H](Cc1ccccc1)C(=O)NCC(=O)OCc1ccccc1 (racemic) [racecadotril] (10 µM) | 0.0461 | 110% (inactive) |
| Cc1ccc(NC2=NCCN2)c(Cl)c1 [tolonidine] (10 µM) | -0.0217 | 98.5% (inactive) |
| O=C(O)CCc1cc(I)c(Oc2ccc(O)cc2)c(I)c1 [diiodothyropropionic-acid] (10 µM) | 0.207 | 92% (inactive) |
| O=C1CC2(CCCC2)CC(=O)N1CCCCNC[C@H]1COc2ccccc2O1 (racemic) (10 µM) | -0.0862 | 108% (inactive) |
| CC(COc1ccccc1Cc1ccccc1)N1CCCCC1 (stereo not given) [benproperine] (10 µM) | 0.214 | 79% (inactive) |
| N#C/C(=C\c1ccc(O)c(O)c1)C(=O)OCCc1cccs1 (10 µM) | -0.0101 | 108% (inactive) |
| CCOc1ccc2nc(S(N)(=O)=O)sc2c1 [ethoxzolamide] (10 µM) | 0.205 | 97.5% (inactive) |
| COc1ccc(S(=O)(=O)N2CCC[C@H]2C(=O)Nc2cc(C)cc(C)c2)cc1 (10 µM) | -0.0886 | 113% (inactive) |
| CN1C[C@H](CNC(=O)OCc2ccccc2)C[C@@H]2c3cccc4c3c(cn4C)C[C@H]21 [metergoline] (10 µM) | 0.164 | 97.5% (inactive) |

| Compound | morphology score [1] | SARS-CoV-2 infection rate [2] |
| --- | --- | --- |
| COc1ccccc1C(=O)Nc1cc2c(cc1N1CCCC1)n(C)c(=O)n2C (10 µM) | 0.0131 | 93.5% (inactive) |
| COc1cc(Cc2cnc(N)nc2N)cc(OC)c1OC [trimethoprim] (10 µM) | -0.0548 | 98.5% (inactive) |
| O=C(Nc1cccc2cccnc12)c1ccc(N2C(=O)[C@@H]3[C@H](C2=O)[C@@H]2C=C[C@H]3C2)cc1 [endo-IWR-1] (10 µM) | -0.0752 | 98.5% (inactive) |
| O=C(Cn1ccnc1[N+](=O)[O-])NCCO [etanidazole] (10 µM) | 0.0673 | 94.5% (inactive) |
| CNC1CC(c2ccc(Cl)c(Cl)c2)c2ccccc21 (stereo not given) [indatraline] (10 µM) | -0.112 | 114% (inactive) |
| O=C(O)C[C@H](O)C(=O)O [malic-acid] (10 µM) | -0.0659 | 104% (inactive) |
| Cc1ccc(NC2=CC(=O)c3sc(C)nc3C2=O)cc1 [ryuvidine] (0.833333 µM) | 0.165 | 104% (inactive) |
| CC(=O)OCC(=O)[C@@]1(O)CC[C@H]2[C@@H]3CCC4=CC(=O)C=C[C@]4(C)[C@@]3(Cl)[C@@H](Cl)C[C@@]21C [dichlorisone-acetate] (10 µM) | -0.00102 | 102% (inactive) |
| CC(C)C(N)C(=O)O (stereo in doubt) [L-valine] (10 µM) | 0.0236 | 109% (inactive) |
| O=S(=O)(O)c1cc(O)ccc1O [etamsylate] (10 µM) | 0.0853 | 94.5% (inactive) |
| C=Cc1cc(O)cc2nc(-c3ccc(O)c(F)c3)oc12 [prinaberel] (10 µM) | 0.143 | 96.5% (inactive) |
| Cc1ncc(C[n+]2csc(CCOP(=O)(O)OP(=O)(O)O)c2C)c(N)n1 [thiamine-pyrophosphate] (10 µM) | 0.112 | 105% (inactive) |
| CCC(=O)O[C@]1(C(=O)CCl)[C@@H](C)C[C@H]2[C@@H]3C[C@H](F)C4=CC(=O)C=C[C@]4(C)[C@@]3(F)[C@@H](O)C[C@@]21C [halobetasol-propionate] (10 µM) | 0.0989 | 106% (inactive) |
| C=CCNc1ncnc2ccc(Br)cc12 (10 µM) | 0.19 | 101% (inactive) |
| COc1ccc(/C=C/C(=O)O)cc1 [trans-4-methoxycinnamic-acid] (10 µM) | 0.07 | 106% (inactive) |
| CC(=O)O/N=C1\C(=O)N(Cc2cc(Cl)ccc2Cl)c2ccc(Cl)cc21 (10 µM) | 0.395 | 76% (inactive) |
| N[C@@H](C(=O)N[C@@H]1C(=O)N2C(C(=O)O)=C(Cl)CC[C@H]12)c1ccccc1 [loracarbef] (10 µM) | 0.167 | 101% (inactive) |
| Nc1ccc(C(=O)Nc2cccc(-c3nc(N4CCOCC4)c4oc5ncccc5c4n3)c2)cn1 (10 µM) | 0.168 | 94.5% (inactive) |
| C[C@@H]1CN(Cc2ccc(F)cc2)[C@@H](C)CN1C(=O)c1cc2c(C(=O)C(=O)N(C)C)cn(C)c2cc1Cl [talmapimod] (10 µM) | 0.103 | 88.5% (inactive) |
| CC(=O)c1cnc2ccc(-c3cc(Cl)c(O)c(Cl)c3)nc2c1N[C@H]1CC[C@H](CN(C)C)CC1 (0.833333 µM) | 0.294 | 96% (inactive) |

| Compound | morphology score [1] | SARS-CoV-2 infection rate [2] |
| --- | --- | --- |
| O=C(CCCN1CCN(c2ccccn2)CC1)c1ccc(F)cc1 [azaperone] (10 µM) | 0.13 | 83% (inactive) |
| O=C(CNC(=O)c1ccc(Cl)cc1)NO [benurestat] (10 µM) | 0.153 | 114% (inactive) |
| O=[N+]([O-])c1cccc2cn[nH]c12 [7-nitroindazole] (10 µM) | 0.0542 | 100% (inactive) |
| C=C[C@@]1(C)CC(=O)[C@]2(O)[C@@]3(C)[C@@H](O)CCC(C)(C)[C@@H]3[C@H](OC(=O)CCN(C)C)[C@H](OC(C)=O)[C@@]2(C)O1 [colforsin-daproate] (0.833333 µM) | 0.5 | 88.5% (inactive) |
| NS(=O)(=O)c1cc2c(cc1Cl)N=CNS2(=O)=O [chlorothiazide] (10 µM) | -0.179 | 106% (inactive) |
| CC[C@H](/C=C/[C@@H](C)[C@H]1CC[C@H]2[C@@H]3CC=C4C[C@@H](O)CC[C@]4(C)[C@H]3CC[C@]12C)C(C)C [Stigmasterol (Stigmasterin)] (10 µM) | 0.0238 | 116% (inactive) |
| CN(Cc1ccc(C(C)(C)C)cc1)Cc1cccc2ccccc12 [butenafine] (10 µM) | 0.502 | 71% (inactive) |
| CN(C)C1CCN(C(=O)c2ccc(NC(=O)Nc3ccc(-c4nc(N5CCOCC5)nc(N5CCOCC5)n4)cc3)cc2)CC1 (10 µM) | -0.0113 | 115% (inactive) |
| O=C(O)Cc1ccc(OCCNC[C@H](O)c2ccccc2)cc1 (10 µM) | -0.102 | 106% (inactive) |
| C[C@H](CCC(=O)NCCS(=O)(=O)O)[C@H]1CC[C@H]2[C@@H]3[C@H](O)C[C@@H]4C[C@H](O)CC[C@]4(C)[C@H]3C[C@H](O)[C@]12C [taurocholate] (10 µM) | -0.0884 | 116% (inactive) |
| COc1cc(N2CCN(C(C)=O)CC2)ccc1Nc1ncc(Cl)c(Nc2ccc(N3CCN(C(C)=O)CC3)cc2OC)n1 (10 µM) | 0.0828 | 114% (inactive) |
| COc1c(O)cc2c(c1O)[C@@H]1O[C@H](CO)[C@@H](O)[C@H](O)[C@H]1OC2=O [bergenin] (10 µM) | 0.087 | 96% (inactive) |
| C[C@H](CCC(=O)NCCS(=O)(=O)O)[C@H]1CC[C@H]2[C@@H]3[C@@H](O)C[C@@H]4C[C@H](O)CC[C@]4(C)[C@H]3CC[C@]12C [ursodeoxycholyltaurine] (10 µM) | 0.0842 | 102% (inactive) |
| Cc1ccc2nc(NCCN)c3ncc(C)n3c2c1 (0.833333 µM) | -0.353 | 116% (inactive) |
| CC12CCC(C(=O)N(CCCCN3CCN(c4ccccn4)CC3)C1=O)C2(C)C (stereo not given) [piricapiron] (10 µM) | 0.11 | 103% (inactive) |
| O=c1cc(-c2ccc(O)cc2)oc2cc(O)cc(O)c12 [apigenin] (10 µM) | 0.129 | 104% (inactive) |
| CC1CCc2c(N3CCC(O)CC3)c(F)cc3c(=O)c(C(=O)O)cn1c23 (stereo not given) [nadifloxacin] (10 µM) | -0.0037 | 106% (inactive) |
| Clc1ccc(C2(c3ccc(-c4cn[nH]c4)cc3)CCNCC2)cc1 (0.833333 µM) | 0.29 | 112% (inactive) |
| CC(=O)N(C)c1cc(-c2ccnc3c(C(=O)c4cccs4)cnn23)ccc1F [lorediplon] (10 µM) | -0.126 | 112% (inactive) |
| O=C(c1c(F)ccc(NS(=O)(=O)N2CC[C@@H](F)C2)c1F)c1c[nH]c2ncc(-c3cnc(C4CC4)nc3)cc12 (10 µM) | 0.162 | 103% (inactive) |
